Drawing on PubChem BioAssay (NCATS), this text covers Potency for twelve molecules.

Several values for one entry are separate records, joined by “and”; a condition that tells them apart may be missing. Equal entries are not always repeated. Unmarked numbers belong to inactive results. Calls follow the shape of the full dose curve. Bounds are passed on as bounds.
Potency is read from the fitted curve at half-maximal effect.

In this assay the target is Glucocorticoid receptor (Homo sapiens) (UniProt P04150). The assay can be described thus: GR-EFC Redistribution (AID 451). To be noted: CHO-K1 GR-EFC translocation, beta-gal luminescence, 2 h. Put shortly: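 CHO-K1 cells expressing nuclear EA and GR-ED fragments of b-gal; compounds titrated up to 46 uM final, 2 h at 37 C. GR nuclear translocation read as complemented b-gal luminescence after 1 h RT detection.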
Sequence of Glucocorticoid receptor (Homo sapiens) (P04150 whole entry, looked up, the tested form may be a part): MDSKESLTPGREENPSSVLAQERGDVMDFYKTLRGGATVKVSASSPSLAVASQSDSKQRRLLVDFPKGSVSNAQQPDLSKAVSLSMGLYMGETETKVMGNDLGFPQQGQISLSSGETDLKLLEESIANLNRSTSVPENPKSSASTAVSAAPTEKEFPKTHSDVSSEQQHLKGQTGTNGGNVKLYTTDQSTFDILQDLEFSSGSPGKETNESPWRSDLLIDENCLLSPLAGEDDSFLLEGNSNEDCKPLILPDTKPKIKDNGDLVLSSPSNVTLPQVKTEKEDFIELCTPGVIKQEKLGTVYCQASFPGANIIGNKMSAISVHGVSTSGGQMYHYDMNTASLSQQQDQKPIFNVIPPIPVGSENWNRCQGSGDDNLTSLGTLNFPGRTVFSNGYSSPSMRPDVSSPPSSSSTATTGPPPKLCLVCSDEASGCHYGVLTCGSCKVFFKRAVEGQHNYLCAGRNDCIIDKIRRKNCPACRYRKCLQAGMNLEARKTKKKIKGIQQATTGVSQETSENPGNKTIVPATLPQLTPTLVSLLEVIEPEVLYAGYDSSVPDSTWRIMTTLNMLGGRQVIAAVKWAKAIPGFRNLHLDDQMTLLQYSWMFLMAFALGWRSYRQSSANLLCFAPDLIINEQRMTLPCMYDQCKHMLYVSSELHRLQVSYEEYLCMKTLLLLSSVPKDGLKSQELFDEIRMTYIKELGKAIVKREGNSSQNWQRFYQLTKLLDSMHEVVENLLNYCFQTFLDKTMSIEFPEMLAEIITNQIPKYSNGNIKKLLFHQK
In the case of `O=C(O)C[C@H](Cc1ccc2c(c1)OCO2)C(=O)O`, the Potency is above 9.22 µM.

`CC(=O)OCC(=O)[C@]12OC(C)(C)O[C@@H]1C[C@H]1[C@H]3CC=C4C[C@@H](O)CC[C@]4(C)[C@H]3CC[C@]12C`: the Potency was above 9.22 µM.

For `COc1ccc2cc1Oc1ccc(cc1)C[C@H]1c3cc(c(OC)cc3CCN1C)Oc1c(OC)c(OC)cc3c1[C@@H](C2)N(C)CC3`, the Potency was > 20.6 µM and > 46 µM and > 9.22 µM.

For the molecule `N[C@@H](CSCc1ccccc1)C(=O)O`, the Potency was above 9.22 µM.

For `CN(C)[C@H]1C(=O)C(C(=O)NCN2CCCC2)=C(O)[C@]2(O)C(=O)C3=C(O)c4c(O)cccc4[C@](C)(O)[C@H]3C[C@H]12`, the Potency is above 9.22 µM.

Take `CN(C)c1ccc(-c2cc(NCc3ccccc3)ncn2)cc1`: the Potency is above 46 µM.

On to `COc1ccccc1-c1nc(NCc2ccccc2)c2ccccc2n1`, for which the Potency was above 46 µM.

Consider `C[C@]12CC[C@H]3c4ccc(O)cc4CC[C@@H]3[C@H]1CC[C@@H]2OC(=O)CCC1CCCC1`, for which the Potency was above 9.22 µM.

`Nc1nc2c(ncn2[C@@H]2C=C[C@@H](CO)C2)c(=O)[nH]1`: the Potency was above 9.22 µM.

For `CN(N=O)c1ccc(/C=C\c2ccnc3ccccc23)cc1`, the Potency is above 9.22 µM.

In the case of `COc1cccc(Cn2c(=O)c(C)nc3cnc(Oc4cccc(Cl)c4)nc32)c1`, the Potency was above 46 µM.

Consider `Cc1cn([C@H]2C[C@H](N=[N+]=[N-])[C@H](CO)O2)c(=O)[nH]c1=O`, for which the Potency is > 46 µM and > 9.22 µM.
